Results from PubChem BioAssay (EPA / NIEHS).
Several values for one entry are separate records, joined by “and”; a condition that tells them apart may be missing. Identical values can stand only once. Results filed as inconclusive are left out. Some compounds were tested as several samples or in several runs, with calls that do not always agree. Activity calls are given as the source filed them. Rule for the calls, unless noted: active = hit-call score of the fitted dose curve at least 0.9, where 1 is the maximum; inactive = score below 0.9.

Key:
[1] = read-out: Interleukin-8 (IL8), CXCL8 (gene 3576); test: BSK_3C_IL8: BioMAP Diversity Plus: 3C Assay for Interleukin-8 (IL8) Biomarker Activity (AID 2283020); details: primary human endothelial cells (HUVEC); actives raise or lower the signal
Outline: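 Primary human umbilical vein endothelial cells (3C system) were exposed to test chemical for 24 h, then IL-8 was quantified by ELISA. Responses were fitted bidirectionally against DMSO vehicle as baseline.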

[2] = read-out: Monokine induced gamma interferon (MIG), CXCL9 (gene 4283); test: BSK_3C_MIG: BioMAP Diversity Plus: 3C Assay for Monokine induced gamma interferon (MIG) Biomarker Activity (AID 2283021); details: primary human endothelial cells (HUVEC); actives raise or lower the signal;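 for AC50: MIG protein level measured by immunoassay in the treated endothelial cultures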
Outline: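 Primary human umbilical vein endothelial cells in the 3C system were exposed to chemical for 24 h, after which MIG was quantified by ELISA. Activity was fitted bidirectionally against DMSO as negative control and baseline.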

[3] = molecular target: human Vitamin D Receptor (VDR), VDR (gene 7421) (UniProt P11473); test: ATG_VDR_TRANS: Attagene TRANS-FACTORIAL HepG2 Assay for human Vitamin D Receptor (VDR) (AID 2283022; active = hit-call score of the fitted dose curve at least 0.9, where 1 is the maximum)
Sequence of human Vitamin D Receptor (VDR), VDR (gene 7421) (P11473 whole entry, looked up, the tested form may be a part): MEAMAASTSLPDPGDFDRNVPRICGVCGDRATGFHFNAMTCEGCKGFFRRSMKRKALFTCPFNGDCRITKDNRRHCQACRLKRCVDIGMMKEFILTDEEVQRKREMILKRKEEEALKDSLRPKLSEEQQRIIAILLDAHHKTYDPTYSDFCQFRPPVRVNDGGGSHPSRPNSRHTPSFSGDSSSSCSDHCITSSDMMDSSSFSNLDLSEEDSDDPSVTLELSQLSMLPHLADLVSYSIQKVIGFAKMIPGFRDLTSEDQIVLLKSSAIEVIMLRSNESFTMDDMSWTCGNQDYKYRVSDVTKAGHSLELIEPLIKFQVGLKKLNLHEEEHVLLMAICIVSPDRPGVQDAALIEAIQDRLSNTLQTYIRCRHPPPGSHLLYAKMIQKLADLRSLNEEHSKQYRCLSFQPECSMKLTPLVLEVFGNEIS
Outline: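 RT-PCR/capillary electrophoresis read-out of reporter mRNA induction in transiently transfected HepG2; 24 h dosing; chimeric NR-Gal4 (TRANS format); gain-of-signal fit against DMSO baseline.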

[4] = BSK_3C_SRB: Viability Assessment in the BioMAP Diversity Plus: 3C Assay (AID 2283023); details: primary human endothelial cells (HUVEC);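 note: cells read 24 h after compound dosing; fitted both ways against DMSO so a hit may be signal rise or drop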
Outline: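 HUVEC, 24 h post-dose; 10% TCA fix, 0.1% SRB stain, A560 nm. Bidirectional curve fit vs DMSO negative control.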

[5] = read-out: Matrix Metallopeptidase 1 (MMP1), MMP1 (gene 4312); test: BSK_BE3C_MMP1: BioMAP Diversity Plus: BE3C Assay for Matrix Metallopeptidase 1 (MMP1) Biomarker Activity (AID 2283024); details: primary human bronchial epithelial cells; actives raise or lower the signal
Outline: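 Primary human bronchial epithelial cells were dosed with test chemicals, and MMP1 levels were measured by ELISA 24 h later. Data were fitted bidirectionally against DMSO as the negative control and activity baseline.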

[6] = read-out: Pselectin, SELP (gene 6403); test: BSK_4H_Pselectin: BioMAP Diversity Plus: 4H Assay for Pselectin Biomarker Activity (AID 2283026); details: primary human endothelial cells (HUVEC); actives raise or lower the signal
Outline: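 Primary human umbilical vein endothelial cells were exposed to test chemical for 24 h, then cell-surface P-selectin was quantified by ELISA. Activity was fitted bidirectionally against DMSO as negative control and baseline.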

[7] = BSK_BE3C_SRB: Viability Assessment in the BioMAP Diversity Plus: BE3C Assay (AID 2283028); details: primary human bronchial epithelial cells
Outline: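 Primary human bronchial epithelium; chemical dosing, 24 h; 10% TCA fix, 0.1% SRB stain, A560; bidirectional fit vs DMSO baseline.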

[8] = read-out: Thrombomodulin, THBD (gene 7056); test: BSK_3C_Thrombomodulin: BioMAP Diversity Plus: 3C Assay for Thrombomodulin Biomarker Activity (AID 2283029); details: primary human endothelial cells (HUVEC); actives raise or lower the signal
Outline: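 Primary human umbilical vein endothelial cells (3C system) were exposed to chemical for 24 h, then thrombomodulin levels were measured by ELISA. Activity was fitted bidirectionally against the DMSO negative control as baseline.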

[9] = read-out: Urokinase-type plasminogen activator receptor (uPAR), PLAUR (gene 5329); test: BSK_4H_uPAR: BioMAP Diversity Plus: 4H Assay for Urokinase-type plasminogen activator receptor (uPAR) Biomarker Activity (AID 2283030); details: primary human endothelial cells (HUVEC); actives raise or lower the signal
Outline: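 HUVEC, 24 h post-dose; uPAR by ELISA; bidirectional fit vs DMSO baseline.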

[10] = read-out: Vascular endothelial growth factor receptor 2 (Homo sapiens) (UniProt P35968); test: BSK_4H_VEGFRII: BioMAP Diversity Plus: 4H Assay for Vascular endothelial growth factor receptor 2 (VEGFR2) Biomarker Activity (AID 2283031); details: primary human endothelial cells (HUVEC); actives raise or lower the signal;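 for AC50: cell-surface VEGFR2 protein level quantified by ELISA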
Outline: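 HUVEC (human primary), 4H system; 24 h post-dose; VEGFRII by ELISA; bidirectional curve fit vs DMSO baseline; gain or loss of signal scored.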

[11] = read-out: Human Leukocyte Antigen - DR isotype (HLADR), HLA-DRA (gene 3122); test: BSK_BE3C_HLADR: BioMAP Diversity Plus: BE3C Assay for Human Leukocyte Antigen - DR isotype (HLADR) Biomarker Activity (AID 2283032); details: primary human bronchial epithelial cells; actives raise or lower the signal
Outline: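 Human primary bronchial epithelial cells in the BE3C system were exposed to chemicals for 24 h, after which HLA-DR levels were quantified by ELISA. Activity was fitted bidirectionally, gain or loss of signal, against DMSO as negative control and baseline.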

[12] = read-out: Vascular cell adhesion molecule 1 (VCAM1), VCAM1 (gene 7412); test: BSK_4H_VCAM1: BioMAP Diversity Plus: 4H Assay for Vascular cell adhesion molecule 1 (VCAM1) Biomarker Activity (AID 2283033); details: primary human endothelial cells (HUVEC); actives raise or lower the signal;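 for outcome: cell-surface VCAM-1 protein measured by ELISA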
Outline: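 Primary human umbilical vein endothelial cells were exposed to chemicals for 24 h, after which VCAM-1 was quantified by ELISA. Responses were fitted bidirectionally against DMSO as negative control and activity baseline.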

[13] = read-out: Interferon-gamma inducible Protein 10 (IP10), CXCL10 (gene 3627); test: BSK_BE3C_IP10: BioMAP Diversity Plus: BE3C Assay for Interferon-gamma inducible Protein 10 (IP10) Biomarker Activity (AID 2283034); details: primary human bronchial epithelial cells; actives raise or lower the signal
Outline: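 Human primary bronchial epithelial cells were exposed to chemicals for 24 hours, after which IP-10 levels were measured by ELISA. Data were fitted bidirectionally against DMSO, which served as the negative control and activity baseline.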

[14] = read-out: Monokine induced gamma interferon (MIG), CXCL9 (gene 4283); test: BSK_BE3C_MIG: BioMAP Diversity Plus: BE3C Assay for Monokine induced gamma interferon (MIG) Biomarker Activity (AID 2283035); details: primary human bronchial epithelial cells; actives raise or lower the signal;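 for outcome: MIG protein measured by ELISA in BE3C cultures after 24 h of dosing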
Outline: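 MIG level was determined by ELISA after 24 h chemical treatment of primary human bronchial epithelial cells. Values were fitted bidirectionally with DMSO as the negative control and activity baseline.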

[15] = read-out: Plasminogen activator inhibitor-1 (PAI1), SERPINE1 (gene 5054); test: BSK_BE3C_PAI1: BioMAP Diversity Plus: BE3C Assay for Plasminogen activator inhibitor-1 (PAI1) Biomarker Activity (AID 2283037); details: primary human bronchial epithelial cells; actives raise or lower the signal
Outline: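 Human primary bronchial epithelial cells were exposed to chemical for 24 h, then PAI-1 was quantified by ELISA. Activity was fitted bidirectionally relative to the DMSO negative control baseline.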

[16] = read-out: urokinase plasminogen activator (uPA), PLAU (gene 5328); test: BSK_BE3C_uPA: BioMAP Diversity Plus: BE3C Assay for urokinase plasminogen activator (uPA) Biomarker Activity (AID 2283038); details: primary human bronchial epithelial cells; actives raise or lower the signal;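 note: uPA protein level quantified by ELISA in cell cultures; uPA read one day after compound addition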
Outline: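 ELISA read-out of uPA in human lung primary bronchial epithelial cultures, 24 h post-dosing. Gain or loss of signal fitted bidirectionally relative to DMSO baseline; cytotoxicity checked in parallel cultures via SRB total protein stain.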

[17] = read-out: Urokinase-type plasminogen activator receptor (uPAR), PLAUR (gene 5329); test: BSK_BE3C_uPAR: BioMAP Diversity Plus: BE3C Assay for Urokinase-type plasminogen activator receptor (uPAR) Biomarker Activity (AID 2283039); details: primary human bronchial epithelial cells; actives raise or lower the signal;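 for outcome: uPAR protein level measured by ELISA on the cells; cells exposed to compound for one day before measurement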
Outline: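 Primary human bronchial epithelial cells were dosed with chemical and harvested 24 h later; uPAR was quantified by ELISA. Activity was fitted bidirectionally against DMSO as negative control and baseline.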

[18] = BSK_3C_Vis: BioMAP Diversity Plus: 3C Assay for Morphology Visualization (AID 2283025); details: primary human endothelial cells (HUVEC);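 note: fitted both ways so gain or loss versus DMSO counts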
Outline: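 Human umbilical vein endothelial cells in the 3C system were imaged by light microscopy 24 h after chemical dosing to record cell morphology. Activity was fitted bidirectionally against DMSO as negative control and baseline; the endpoint serves as a background control.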

[19] = BSK_4H_SRB: Viability Assessment in the BioMAP Diversity Plus: 4H Assay (AID 2283027); details: primary human endothelial cells (HUVEC);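 note: cells exposed to compound for 24 h before staining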
Outline: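 Absorbance at 560 nm of SRB-stained total protein served as the viability read-out in confluent primary human umbilical vein endothelium 24 h after chemical treatment. Curves were fitted bidirectionally against DMSO as negative control.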

[20] = read-out: Transforming growth factor beta 1 (TGFb1), TGFB1 (gene 7040); test: BSK_BE3C_TGFb1: BioMAP Diversity Plus: BE3C Assay for Transforming growth factor beta 1 (TGFb1) Biomarker Activity (AID 2283036); details: primary human bronchial epithelial cells; actives raise or lower the signal
Outline: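 Human primary bronchial epithelial cells (BE3C system) were dosed with chemical and TGF-b1 levels measured by ELISA at 24 h. Activity was fitted bidirectionally relative to DMSO negative control as baseline.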

CCCCCCCCCCCC(=O)N(C)CC(=O)O
outcome [1]: inactive | outcome [2]: inactive | outcome [3]: inactive | outcome [4]: inactive | AC50 [5]: 8.01 µM (active) and 15.5 µM (active) | AC50 [6]: 1.89 µM (active) | outcome [6]: inactive | outcome [7]: inactive | outcome [8]: inactive | AC50 [9]: 19.5 µM (active) and 13.4 µM (active) | AC50 [10]: 9.25 µM (active) and 120 nM (active) | outcome [11]: inactive | AC50 [12]: 3.87 µM (active) and 2.41 µM (active) | outcome [13]: inactive | outcome [14]: inactive | outcome [15]: inactive | outcome [16]: inactive | outcome [17]: inactive

CCCCCCCCC(CO)CCCCCC (centres undefined)
outcome [1]: inactive | outcome [2]: inactive | outcome [3]: inactive | outcome [4]: inactive | outcome [18]: inactive | outcome [6]: inactive | outcome [19]: inactive | outcome [7]: inactive | outcome [8]: inactive | AC50 [9]: 2.51 µM (active) | outcome [10]: inactive | outcome [11]: inactive | outcome [12]: inactive | AC50 [13]: 2.01 µM (active) | outcome [14]: inactive | outcome [20]: inactive | AC50 [15]: 1.36 µM (active) | outcome [16]: inactive | outcome [17]: inactive

CCCCCCCO
outcome [1]: inactive | outcome [2]: inactive | outcome [3]: inactive | outcome [4]: inactive | outcome [5]: inactive | outcome [18]: inactive | outcome [6]: inactive | outcome [7]: inactive | outcome [8]: inactive | outcome [9]: inactive | outcome [10]: inactive | outcome [12]: inactive | outcome [13]: inactive | outcome [14]: inactive | outcome [20]: inactive | outcome [15]: inactive | outcome [16]: inactive | outcome [17]: inactive

CCOC(=O)C1=NOC(c2ccccc2)(c2ccccc2)C1
AC50 [1]: 3.97 µM (active) | outcome [2]: inactive | outcome [3]: inactive | outcome [4]: inactive | outcome [18]: inactive | outcome [6]: inactive | outcome [7]: inactive | outcome [8]: inactive | outcome [9]: inactive | outcome [10]: inactive | outcome [11]: inactive | outcome [12]: inactive | outcome [13]: inactive | outcome [14]: inactive | outcome [20]: inactive | outcome [15]: inactive | outcome [16]: inactive | outcome [17]: inactive

c1ccc2sc(SSN3CCOCC3)nc2c1
outcome [1]: inactive | outcome [2]: inactive | outcome [3]: inactive | AC50 [4]: 6.19 µM (active) | outcome [5]: inactive | AC50 [18]: 8.8 µM (active) | AC50 [6]: 4.4 µM (active) | outcome [7]: inactive | AC50 [9]: 6.7 µM (active) | outcome [10]: inactive | outcome [11]: inactive | AC50 [12]: 6.28 µM (active) | AC50 [13]: 12.3 µM (active) | outcome [14]: inactive | outcome [20]: inactive | outcome [15]: inactive | outcome [16]: inactive | outcome [17]: inactive

CCCCC1C(=O)N(c2ccccc2)N(c2ccccc2)C1=O
outcome [1]: inactive | outcome [2]: inactive | outcome [3]: inactive | outcome [4]: inactive | AC50 [18]: 37.5 µM (active) | outcome [6]: inactive | outcome [19]: inactive | outcome [7]: inactive | outcome [8]: inactive | outcome [9]: inactive | outcome [10]: inactive | outcome [11]: inactive | outcome [12]: inactive | outcome [13]: inactive | outcome [14]: inactive | outcome [20]: inactive | outcome [15]: inactive | outcome [16]: inactive | outcome [17]: inactive

C=CC(=O)OCCCCCCOC(=O)C=C
AC50 [1]: 12.3 µM (active) | AC50 [2]: 20 µM (active) | outcome [3]: inactive | AC50 [4]: 20 µM (active) | outcome [5]: inactive | AC50 [18]: 12.9 µM (active) | AC50 [6]: 10.3 µM (active) | outcome [7]: inactive | outcome [8]: inactive | AC50 [9]: 20 µM (active) | AC50 [10]: 20 µM (active) | AC50 [11]: 7.89 µM (active) | AC50 [12]: 20 µM (active) | AC50 [13]: 26 µM (active) | AC50 [14]: 35.7 µM (active) | outcome [20]: inactive | outcome [15]: inactive | outcome [16]: inactive | AC50 [17]: 11.4 µM (active)
